Measured values from PubChem BioAssay AID493168 (National Center for Advancing Translational Sciences (NCATS), 2011).
Results filed as inconclusive are left out. Active and inactive are the calls of the source. Calls follow the shape of the dose curve; as a rule, active = well fitted inhibition curve with a large enough effect; inconclusive = small, poorly fitted or top-dose-only effect, or effect the other way; inactive = flat fitted curve, though single readings scatter.

Target: Ubiquitin carboxyl-terminal hydrolase 2 (Homo sapiens) (UniProt O75604)
Assay: Confirmation Assay for Inhibitors of Ubiquitin-specific Protease USP2a Using CHOP2 as the Reporter; also: nearly all actives have a fitted effect of over 55% in size;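 as to activity change, negative = inhibition: plate controls were DMSO wells for no effect and full inhibition by NEM control for full effect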
Settings: USP2 core, Ub-CHOP2 coupled reporter fluorescence; series mostly up to 38.3 µM; activity change, negative = inhibition: at the top concentration
Outline: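 USP2 core (10 nM final) was preincubated with compound for 30 min at RT in Tris-HCl pH 8.0, CaCl2, beta-mercaptoethanol, CHAPS. Ub-CHOP2 and reporter substrate (25 nM final each) were added, and fluorescence (Ex 485/Em 531 nm) was read after 60 min.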
Potency is read from the fitted curve at half-maximal effect.

Ubiquitin carboxyl-terminal hydrolase 2 (Homo sapiens), sequence (O75604 whole entry, looked up): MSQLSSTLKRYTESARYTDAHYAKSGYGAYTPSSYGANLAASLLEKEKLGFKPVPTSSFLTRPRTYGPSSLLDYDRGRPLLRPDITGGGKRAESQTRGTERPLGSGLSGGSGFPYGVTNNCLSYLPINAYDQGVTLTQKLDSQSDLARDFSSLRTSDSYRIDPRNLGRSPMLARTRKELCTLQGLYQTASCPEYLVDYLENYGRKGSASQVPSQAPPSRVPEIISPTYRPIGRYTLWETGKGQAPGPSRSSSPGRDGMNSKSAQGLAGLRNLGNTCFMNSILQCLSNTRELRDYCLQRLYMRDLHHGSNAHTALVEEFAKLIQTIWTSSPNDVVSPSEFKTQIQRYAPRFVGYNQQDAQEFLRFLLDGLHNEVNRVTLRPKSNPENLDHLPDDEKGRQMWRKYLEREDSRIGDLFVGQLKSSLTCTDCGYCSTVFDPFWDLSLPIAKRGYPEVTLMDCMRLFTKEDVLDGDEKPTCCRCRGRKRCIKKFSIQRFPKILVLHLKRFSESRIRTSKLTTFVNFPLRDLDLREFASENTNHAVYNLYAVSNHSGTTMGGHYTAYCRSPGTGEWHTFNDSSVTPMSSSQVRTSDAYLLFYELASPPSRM

Activity change, negative = inhibition, inactive:
COC(=O)c1[nH]c(=O)c2ccccc2c1OCc1ccccc1 -3.77%
C/C(Cn1nnc2ccccc21)=N\OC(=O)c1ccccc1C 5.51%
CSCCC(NC(=O)c1cc(C(C)(C)C)oc1C)C(=O)O (stereo not drawn) -0.12%
COCc1c(C(=O)OCC(=O)c2c(N)n(CC(C)C)c(=O)n(C)c2=O)oc2ccccc12 -3.99%
N=C1C(c2nc3ccccc3c(=O)[nH]2)=C(O)CN1CCc1ccccc1 0.0409%
O=C(NN=Cc1ccc(N2CCOCC2)s1)c1ccc([N+](=O)[O-])cc1 -0.992%
O=C(NNC(=O)c1cc2ccccc2cc1O)Nc1ccccc1F -0.819%
COc1ccc(/C=C(\NC(=O)c2ccc(OC)c(OC)c2)C(=O)N2CCN(C)CC2)cc1 -1.18%
CCOC(=O)c1[nH]c2ccc(OC)cc2c1NC(=O)CCN1CCC(C)CC1 -3.28%
COc1cccc(C(=O)NC(C)c2ccc(-c3ccccc3)cc2)c1OC (stereo not drawn) -3.09%
Cc1cc(C)n2cc(CSc3nnnn3-c3ccccc3C)nc2n1 -2.31%
CCCOC(=O)CCCCC1SCC(NC(=O)OC)C1NC(=O)OC (stereo not drawn) -0.631%
O=C(CSc1nc2ccccc2c(=O)n1CC1CCCO1)NCc1ccccc1 (stereo not drawn) 2.33%
COc1ccc(CCNC(=O)Cc2cc(=O)[nH]c(=O)[nH]2)cc1OC 1.29%
COC(=O)c1ccccc1NC(=O)CSc1nc(O)cc(=O)n1C1CCCC1 -0.685%
Cc1noc(NS(=O)(=O)c2ccc(N3CC(O)=C(c4ccccc4)C3=N)cc2)c1C 3.36%
Cc1ccc(O)c(CC(C)C)n1 -2.58%

Potency, active:
Cc1cc(-c2csc(NCc3ccccc3)n2)c(C)n1C 18.5 µM
